Assay [1] concerns the target Acetylcholinesterase (Homo sapiens) (UniProt P22303). Kind of assay: Acetylcholinesterase (AChE) small molecule antagonists: enzyme-based qHTS assay (AID 1347397; calls by dose curve; further: nearly all actives have a fitted effect of over 55% in size; further: potency means the concentration at half of the fitted maximal effect). The conditions noted are these: Potency: AChE enzyme activity inhibition; outcome: AChE enzyme activity inhibition. A digest of the protocol: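 Colorimetric DTNB readout of acetylthiocholine hydrolysis, 10 min at room temperature, after 30 min room-temperature exposure of 50 mU/mL recombinant human enzyme to compound; DMSO vehicle control.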

Assay [2] has the same target. Kind of assay: Acetylcholinesterase (AChE) small molecule antagonists: fluorescence cell-based qHTS assay (AID 1347398; calls by dose curve; further: nearly all actives have a fitted effect of over 50% in size; further: potency means the concentration at half of the fitted maximal effect). The conditions noted are these: Potency: AChE activity; outcome: AChE activity. A digest of the protocol: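 Cellular AChE activity read as thiocholine from acetylthiocholine hydrolysis, detected by Thiolite Green fluorescence at 490/520 nm after 40 min at room temperature. Compounds were pre-incubated 30 min at 37 C on adherent SH-SY5Y cells.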
In general terms: In qHTS, concentration-response curves come from the screen itself.

Assay [3] has the same target. Kind of assay: Acetylcholinesterase (AChE) small molecule antagonists: enzyme-based qHTS assay with human liver microsomes (AID 1347399; calls by dose curve; further: nearly all actives have a fitted effect of over 60% in size; further: potency means the concentration at half of the fitted maximal effect). The conditions noted are these: Potency: qHTS inhibition; outcome: qHTS inhibition. A digest of the protocol:
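Recombinant human AChE (50 mU/mL in the enzyme mix) and human liver microsomes (0.25 mg/mL final) were preincubated with compound and NADPH (0.25 mg/mL final) for 30 min at 37 C. Acetylthiocholine/DTNB was then added; thiocholine was read colorimetrically after 10 min at room temperature.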

Assay [4] addresses Cytochrome P450 2D6 (Homo sapiens) (UniProt P10635). Kind of assay: Cytochrome P450 Family 2 Subfamily D Member 6 (CYP2D6) small molecule antagonists: luciferase reporter qHTS assay (AID 1671196). Further: nearly all actives have a fitted effect of over 50% in size. Further: potency means the concentration at half of the fitted maximal effect. The method in brief: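 Test chemicals meet CYP2D6 plus proluciferin substrate (10 min, RT); NADPH regenerating solution then drives turnover for 1 h. Detection reagent halts the reaction; luminescence measured after 20 min.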

Assay [5] addresses Cytochrome P450 2C19 (Homo sapiens) (UniProt P33261). Kind of assay: Cytochrome P450 Family 2 Subfamily C Member 19 (CYP2C19) small molecule antagonists: luciferase reporter qHTS assay (AID 1671197). Further: nearly all actives have a fitted effect of over 65% in size. Further: potency means the concentration at half of the fitted maximal effect. The method in brief: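 Compounds were tested on CYP2C19 activity via proluciferin conversion to luciferin. The 37C, 1 h reaction followed NADPH addition; detection reagent stopped it.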
On the technique in general: A reporter such as luciferase makes a cellular process visible.

Assay [6] addresses Cytochrome P450 1A2 (Homo sapiens) (UniProt P05177). Kind of assay: Cytochrome P450 Family 1 Subfamily A Member 2 (CYP1A2) small molecule antagonists: luciferase reporter qHTS assay (AID 1671199). Further: nearly all actives have a fitted effect of over 50% in size. Further: potency means the concentration at half of the fitted maximal effect. A digest of the protocol: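 Steps: enzyme-substrate mix dispensed; test compounds and furafylline control pinned in; 10 min room temperature; NADPH regeneration solution added, 1 h; reaction stopped with luciferin detection reagent; luminescence read after 20 min.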

The target in assay [7] is Voltage-gated inwardly rectifying potassium channel KCNH2 (Homo sapiens) (UniProt Q12809). Nature of the assay: Human Ether-a-go-go-Related Gene (hERG) channel small molecule antagonists: fluorescence cell-based qHTS assay (AID 1671200).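 Further: hERG-expressing U2OS cells given a thallium stimulus after FluxOR II dye loading; series mostly up to about 77 µM; nearly all actives have a fitted effect of over 50% in size.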 A digest of the protocol: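 Quantitative HTS in hERG-U2OS cells: thallium entry through the channel reports activity, read as continuous 480/540 nm fluorescence over 2 min after stimulus addition.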
Background: The hERG channel carries a current that helps repolarise heart muscle cells.

For assay [8], the target named is Cytochrome P450 3A4 (Homo sapiens) (UniProt P08684). Kind of assay: Cytochrome P450 Family 3 Subfamily A Member 4 (CYP3A4) small molecule antagonists: luciferase reporter qHTS assay (AID 1671201). Further: nearly all actives have a fitted effect of over 50% in size. Further: potency means the concentration at half of the fitted maximal effect. A digest of the protocol: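 Inhibition of CYP3A4 is measured as loss of light: the enzyme converts a proluciferin substrate to luciferin, detected luminescently. Reaction ran 1 h at room temperature with NADPH regeneration after a 10 min compound preincubation.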

Assay [9] concerns the target Cytochrome P450 2C9 (Homo sapiens) (UniProt P11712). Nature of the assay: Cytochrome P450 Family 2 Subfamily C Member 9 (CYP2C9) small molecule antagonists: luciferase reporter qHTS assay (AID 1671198). Further: nearly all actives have a fitted effect of over 50% in size. Further: potency means the concentration at half of the fitted maximal effect. The method in brief:
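Enzyme-substrate mix preincubated with compound 10 min at room temperature; reaction started with NADPH regeneration solution, 1 h 37C. Luminescent luciferin product read after 20 min detection reagent.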

Values joined by “and” are separate entries in the source; they are usually repeats but may differ in a detail not shown here. Equal values may be shown once. A number with no mark means an inactive call. Records with an inconclusive call do not appear. Active and inactive are the calls of the source. Unless noted, the call rests on the fitted dose curve; in most records, active means well fitted curve in the direction sought with a large enough effect in the repeat runs; inconclusive means weak or mixed curves; inactive means no such curve, though single readings can be large; an effect the other way counts as inactive or inconclusive.

Cytochrome P450 2D6 (Homo sapiens), sequence (P10635 whole entry, looked up): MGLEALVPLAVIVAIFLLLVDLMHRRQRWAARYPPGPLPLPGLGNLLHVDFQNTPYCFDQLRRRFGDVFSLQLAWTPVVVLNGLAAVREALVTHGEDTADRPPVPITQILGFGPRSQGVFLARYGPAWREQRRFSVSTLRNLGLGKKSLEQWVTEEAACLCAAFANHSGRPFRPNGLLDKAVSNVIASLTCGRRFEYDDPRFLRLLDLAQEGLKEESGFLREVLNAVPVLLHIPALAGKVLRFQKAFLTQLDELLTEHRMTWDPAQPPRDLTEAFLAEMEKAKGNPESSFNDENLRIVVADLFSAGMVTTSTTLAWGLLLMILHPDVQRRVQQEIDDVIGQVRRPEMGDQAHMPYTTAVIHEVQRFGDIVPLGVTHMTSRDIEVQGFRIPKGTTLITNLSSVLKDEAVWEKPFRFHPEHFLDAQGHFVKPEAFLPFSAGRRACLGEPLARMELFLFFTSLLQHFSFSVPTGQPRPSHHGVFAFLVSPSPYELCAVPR
Acetylcholinesterase (Homo sapiens), sequence (P22303 whole entry, looked up): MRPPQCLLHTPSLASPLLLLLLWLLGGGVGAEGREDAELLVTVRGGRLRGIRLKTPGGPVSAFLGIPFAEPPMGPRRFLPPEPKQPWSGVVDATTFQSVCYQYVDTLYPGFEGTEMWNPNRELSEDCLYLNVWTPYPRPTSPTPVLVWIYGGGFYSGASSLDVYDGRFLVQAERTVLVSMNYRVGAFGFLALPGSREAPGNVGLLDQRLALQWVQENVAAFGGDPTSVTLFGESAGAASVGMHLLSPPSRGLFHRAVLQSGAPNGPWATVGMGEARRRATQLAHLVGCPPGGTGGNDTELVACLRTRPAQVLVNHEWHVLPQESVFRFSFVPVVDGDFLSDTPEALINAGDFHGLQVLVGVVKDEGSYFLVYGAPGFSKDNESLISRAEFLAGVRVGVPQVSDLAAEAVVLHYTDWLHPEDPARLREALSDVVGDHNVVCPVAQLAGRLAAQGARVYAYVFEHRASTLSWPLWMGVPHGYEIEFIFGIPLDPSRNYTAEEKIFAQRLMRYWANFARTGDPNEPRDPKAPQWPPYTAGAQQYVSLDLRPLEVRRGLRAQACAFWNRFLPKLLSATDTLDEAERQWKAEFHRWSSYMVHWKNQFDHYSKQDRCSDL
Voltage-gated inwardly rectifying potassium channel KCNH2 (Homo sapiens), sequence (Q12809 whole entry, looked up): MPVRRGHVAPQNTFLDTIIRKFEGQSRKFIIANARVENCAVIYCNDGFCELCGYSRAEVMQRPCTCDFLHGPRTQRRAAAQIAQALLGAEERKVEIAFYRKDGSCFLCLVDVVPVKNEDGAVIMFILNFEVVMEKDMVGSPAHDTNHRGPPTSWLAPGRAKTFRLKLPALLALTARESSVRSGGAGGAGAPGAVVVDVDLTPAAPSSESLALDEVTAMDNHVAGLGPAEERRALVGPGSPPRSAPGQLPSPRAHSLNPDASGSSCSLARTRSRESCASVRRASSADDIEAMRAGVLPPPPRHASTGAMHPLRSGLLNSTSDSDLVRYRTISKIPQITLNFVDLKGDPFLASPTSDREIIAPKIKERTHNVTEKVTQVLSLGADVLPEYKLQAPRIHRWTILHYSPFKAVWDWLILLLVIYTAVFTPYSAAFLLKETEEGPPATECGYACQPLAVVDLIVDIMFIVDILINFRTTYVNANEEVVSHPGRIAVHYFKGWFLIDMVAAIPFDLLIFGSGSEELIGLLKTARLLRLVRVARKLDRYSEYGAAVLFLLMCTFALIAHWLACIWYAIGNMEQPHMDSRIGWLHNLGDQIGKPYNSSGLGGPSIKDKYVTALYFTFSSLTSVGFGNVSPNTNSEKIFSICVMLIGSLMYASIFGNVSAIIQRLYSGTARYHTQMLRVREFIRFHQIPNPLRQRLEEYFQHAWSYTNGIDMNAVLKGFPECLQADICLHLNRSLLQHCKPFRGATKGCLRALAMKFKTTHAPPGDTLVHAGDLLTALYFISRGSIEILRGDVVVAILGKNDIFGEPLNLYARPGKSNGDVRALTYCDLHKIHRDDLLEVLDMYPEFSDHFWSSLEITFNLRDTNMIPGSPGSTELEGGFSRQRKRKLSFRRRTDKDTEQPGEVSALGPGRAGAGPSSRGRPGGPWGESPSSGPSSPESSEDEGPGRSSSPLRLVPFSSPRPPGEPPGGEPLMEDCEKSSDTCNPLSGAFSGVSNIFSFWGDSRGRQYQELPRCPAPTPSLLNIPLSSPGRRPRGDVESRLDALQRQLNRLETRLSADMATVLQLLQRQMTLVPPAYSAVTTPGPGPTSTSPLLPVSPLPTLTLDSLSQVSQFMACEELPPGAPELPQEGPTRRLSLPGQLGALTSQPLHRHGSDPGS
Cytochrome P450 2C9 (Homo sapiens), sequence (P11712 whole entry, looked up): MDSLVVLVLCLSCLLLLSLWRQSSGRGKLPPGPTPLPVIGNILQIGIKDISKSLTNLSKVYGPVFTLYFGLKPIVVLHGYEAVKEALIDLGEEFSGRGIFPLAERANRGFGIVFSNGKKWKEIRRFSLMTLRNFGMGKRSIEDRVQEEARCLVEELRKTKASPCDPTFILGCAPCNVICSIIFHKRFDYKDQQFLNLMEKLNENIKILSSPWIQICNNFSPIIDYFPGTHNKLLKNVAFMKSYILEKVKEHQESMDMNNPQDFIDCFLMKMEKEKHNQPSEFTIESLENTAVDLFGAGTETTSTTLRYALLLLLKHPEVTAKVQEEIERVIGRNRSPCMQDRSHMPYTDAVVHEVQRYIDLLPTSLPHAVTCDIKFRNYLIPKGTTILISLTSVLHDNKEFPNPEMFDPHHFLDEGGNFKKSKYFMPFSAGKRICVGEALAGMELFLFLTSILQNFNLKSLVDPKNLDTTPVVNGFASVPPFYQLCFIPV
Cytochrome P450 3A4 (Homo sapiens), sequence (P08684 whole entry, looked up): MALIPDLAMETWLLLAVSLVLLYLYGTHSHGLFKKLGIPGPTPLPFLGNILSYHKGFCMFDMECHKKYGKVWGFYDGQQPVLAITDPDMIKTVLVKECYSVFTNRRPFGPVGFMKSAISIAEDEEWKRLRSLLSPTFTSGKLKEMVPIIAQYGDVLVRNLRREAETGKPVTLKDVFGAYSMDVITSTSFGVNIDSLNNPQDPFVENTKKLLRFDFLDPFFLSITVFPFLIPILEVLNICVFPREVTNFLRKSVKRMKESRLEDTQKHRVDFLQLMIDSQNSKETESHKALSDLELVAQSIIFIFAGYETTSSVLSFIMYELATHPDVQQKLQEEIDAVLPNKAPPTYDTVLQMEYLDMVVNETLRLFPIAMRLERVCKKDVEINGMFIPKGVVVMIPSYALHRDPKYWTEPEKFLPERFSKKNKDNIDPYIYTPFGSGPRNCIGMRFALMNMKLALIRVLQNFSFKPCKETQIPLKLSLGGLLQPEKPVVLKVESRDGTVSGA
Cytochrome P450 2C19 (Homo sapiens), sequence (P33261 whole entry, looked up): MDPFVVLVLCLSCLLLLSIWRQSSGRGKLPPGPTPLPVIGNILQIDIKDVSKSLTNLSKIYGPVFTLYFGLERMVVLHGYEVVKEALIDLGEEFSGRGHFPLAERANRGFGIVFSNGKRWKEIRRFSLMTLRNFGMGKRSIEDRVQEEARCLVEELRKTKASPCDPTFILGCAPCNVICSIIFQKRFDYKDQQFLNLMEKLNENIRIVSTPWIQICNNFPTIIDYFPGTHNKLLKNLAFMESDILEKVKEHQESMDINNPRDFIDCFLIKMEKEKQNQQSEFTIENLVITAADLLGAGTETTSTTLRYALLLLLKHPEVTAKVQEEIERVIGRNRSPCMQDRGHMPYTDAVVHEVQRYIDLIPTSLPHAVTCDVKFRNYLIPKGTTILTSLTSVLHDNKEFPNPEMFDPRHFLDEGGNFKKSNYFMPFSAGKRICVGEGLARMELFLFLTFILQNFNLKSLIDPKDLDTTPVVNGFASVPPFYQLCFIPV
Cytochrome P450 1A2 (Homo sapiens), sequence (P05177 whole entry, looked up): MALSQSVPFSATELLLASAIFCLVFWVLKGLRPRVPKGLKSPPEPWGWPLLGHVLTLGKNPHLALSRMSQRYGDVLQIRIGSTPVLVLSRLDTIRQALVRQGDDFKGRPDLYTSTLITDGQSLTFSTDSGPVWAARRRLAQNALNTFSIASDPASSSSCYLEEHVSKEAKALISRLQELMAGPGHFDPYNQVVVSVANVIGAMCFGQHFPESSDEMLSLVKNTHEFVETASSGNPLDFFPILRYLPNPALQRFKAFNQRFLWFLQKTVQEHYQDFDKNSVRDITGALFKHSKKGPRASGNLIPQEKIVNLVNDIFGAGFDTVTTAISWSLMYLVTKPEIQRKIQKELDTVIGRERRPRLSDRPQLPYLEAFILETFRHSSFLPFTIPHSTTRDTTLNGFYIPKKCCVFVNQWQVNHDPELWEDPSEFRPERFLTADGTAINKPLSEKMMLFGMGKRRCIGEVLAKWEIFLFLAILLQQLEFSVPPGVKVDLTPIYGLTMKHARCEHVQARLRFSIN

As for `BrCC1CO1` (stereo not given), the Potency entry in [1], in assay [2], in [3], in assay [4], in assay [5] and in assay [6] was “inactive” each time. The Potency entry in assay [7] and in [8] was “inactive” each time.

Regarding `O=C(NC(=O)c1c(F)cccc1F)Nc1cc(Cl)c(F)c(Cl)c1F`, the Potency result in assay [1], in assay [2], in assay [3], in assay [4], in [7] and in assay [8] was “inactive” in each case. Also, the Potency was 69.2 µM (active) in assay [5] and 30.9 µM (active) in [6].

In the case of `CON(C)C(=O)Nc1ccc(Br)c(Cl)c1`, the Potency entry in assay [1], in assay [2], in [3], in assay [4] and in assay [7] was “inactive” in each case. For the same compound, the Potency in assay [5] is 28.3 µM (active); in [6], 1.78 µM (active).

Regarding `CON(C)C(=O)Nc1ccc(Br)cc1`, the Potency entry in assay [1], in assay [2], in [3], in assay [4], in assay [7] and in assay [8] was “inactive” throughout. Moreover, the Potency in assay [5] was 35.6 µM (active); in assay [6], 5.64 µM (active).

With `CC(C)c1ccc(O)cc1`, the Potency result in [1], in assay [2], in assay [3], in assay [4], in assay [5] and in [7] was “inactive” throughout. Besides, the Potency result in assay [8] was “inactive”. The Potency in [6] was 22.4 µM (active).

Consider `C[C@H](N)C(=O)c1ccccc1`, for which the Potency result in [1], in assay [2], in [3] and in assay [7] was “inactive” in each case. The Potency in assay [4] was 42.2 µM (active); in [5], 47.3 µM (active); in [6] it was 53.1 µM (active).

For `C=CC1(C)OC(=O)N(c2cc(Cl)cc(Cl)c2)C1=O` (stereo not given), the Potency result in assay [1], in assay [2], in assay [3] and in [4] was “inactive” each time. In addition, the Potency in [5] is 7.92 µM (active) and 12.6 µM (active); in [6], 5.61 µM (active) and 6.33 µM (active).

As to `CCN(CC)CCOC(=O)C(O)(c1ccccc1)c1ccccc1`, the Potency entry in [1], in assay [2], in assay [3], in [5] and in assay [6] was “inactive” each time. Further, in [4], the Potency was 3.47 µM (active).

On to `CC(Cc1ccccc1)NCCCCl` (stereo not given), for which the Potency entry in assay [1], in [2], in assay [3], in assay [5] and in assay [6] was “inactive” each time. Also, the Potency in assay [4] was 1.74 µM (active).

With `CC#Cc1cc(C)nc(Nc2ccccc2)n1`, the Potency result in [1], in assay [2], in assay [3], in assay [4] and in assay [7] was “inactive” throughout. Besides, the figures for the Potency in assay [5], in [6] and in [8] were 35.5 µM (active), 1.59 µM (active) and 63.2 µM (active), respectively.

In the case of `CCNc1nc(Cl)nc(NC(C)(C)C)n1`, the Potency result in assay [1], in [2], in assay [3], in assay [4], in assay [7] and in assay [8] was “inactive” each time. The Potency in assay [5] was 35.6 µM (active); in assay [6], 11.2 µM (active).

As for `CC(Cc1ccccc1)NCCn1cnc2c1c(=O)n(C)c(=O)n2C` (stereo not given), the Potency entry in assay [1], in assay [2], in assay [3], in [6] and in assay [7] was “inactive” throughout. The Potency in assay [4] was 4.96 µM (active); in [5], 78.7 µM (active).

On to `OCC(Cl)CCl` (stereo not given), for which the Potency result in assay [1], in assay [2], in assay [3], in assay [4], in assay [7] and in [8] was “inactive” throughout. In addition, the Potency is 70.1 µM (active) in [5] and 39.4 µM (active) in [6].

As for `Clc1ccc(C(Cl)(Cl)Cl)cn1`, the Potency result in [1], in [2], in assay [3], in assay [4], in assay [5] and in assay [7] was “inactive” in each case. Further, in assay [6], the Potency is 7.96 µM (active).

Take `CNC(=O)Oc1ccccc1C(C)C`: the Potency was 7.96 µM (active) in assay [1]; 4.48 µM (active) in [2]; 56.4 µM (active) in assay [3]; 39.9 µM (active) in [5]; 35.6 µM (active) in assay [6]. Besides, the Potency result in [4], in assay [7] and in assay [8] was “inactive” in each case.

Turning to `CC[C@@H](CO)NC(=O)[C@@H]1C=C2c3cccc4c3c(cn4C)C[C@H]2N(C)C1`, the Potency in [1] is 4.36 µM (active); in assay [2] it was 1.1 µM (active); in assay [4], 6.92 µM (active). Besides, the Potency entry in [3], in [5] and in [7] was “inactive” in each case.

In the case of `Cc1cc(OC(=O)N(C)C)nn1C(=O)N(C)C`, the Potency was 5.03 µM (active) in assay [1]; 1.26 µM (active) in assay [2]; 39.9 µM (active) in assay [3]; 31.7 µM (active) in assay [4]; 35.6 µM (active) in assay [5]. Also, the Potency result in assay [7] and in assay [8] was “inactive” in each case.

Turning to `COP(=O)(OC)O/C(C)=C/C(=O)N(C)C`, the Potency in assay [1] is 63.7 µM (active); in [2], 14.3 µM (active). In addition, the Potency entry in [3], in [4], in assay [5], in assay [7] and in assay [8] was “inactive” each time.

As to `ClCCCCl`, the Potency entry in assay [1], in assay [2], in assay [3], in assay [4], in [9] and in assay [7] was “inactive” each time. In assay [8], the Potency result was “inactive”. Further, in [6], the Potency is 23.9 µM (active).

`N[C@@H]1C[C@H]1c1ccccc1`: the compound was called inactive in assay [1], in assay [2] and in assay [3]. Moreover, the Potency was 27.5 µM (active) in assay [4] and 19.5 µM (active) in assay [9]. Further, the Potency result in [7] was “inactive”.

Regarding `C=C1CC[C@@]2(O)[C@H]3Cc4ccc(O)c5c4[C@@]2(CCN3CC2CC2)[C@H]1O5`, the Potency entry in assay [1], in [2], in assay [3], in [5], in assay [6] and in [8] was “inactive” in each case. Besides, the Potency in assay [4] is 2.19 µM (active).

Regarding `COC(=O)c1ccc(CBr)cc1`, the Potency result in assay [1], in [2] and in assay [3] was “inactive” in each case. Besides, the Potency in assay [4] was 64 µM (active); in assay [6] it was 36 µM (active).

For `C=CC(=O)OCCN(C)C`, the Potency result in [1], in [2], in assay [3], in assay [4], in [9] and in assay [6] was “inactive” each time. In addition, the Potency entry in assay [7] and in assay [8] was “inactive” throughout.

`CN1COCN(Cc2cnc(Cl)s2)/C1=N\[N+](=O)[O-]`: the Potency result in assay [1], in assay [2], in assay [3], in assay [4], in assay [5] and in assay [7] was “inactive” throughout. For the same compound, in assay [8], the Potency entry was “inactive”.

For `C/C(=N\NC(=O)Nc1cc(F)cc(F)c1)c1ncccc1C(=O)O`, the Potency entry in [1], in [2], in assay [3], in assay [4], in assay [7] and in [8] was “inactive” in each case. The Potency in assay [9] was 10 µM (active) and 12.6 µM (active).

`CCCCS(=O)(=O)Cl`: the Potency result in [1], in assay [2], in assay [3], in assay [4], in [9] and in [6] was “inactive” each time. Besides, the Potency entry in assay [7] and in [8] was “inactive” each time.

On to `O=C(Cl)OCc1ccccc1`, for which the Potency entry in assay [1], in assay [2], in [3], in assay [4], in assay [9] and in [7] was “inactive” in each case. Moreover, the Potency result in assay [8] is “inactive”.

On to `CCCOc1nn(C(=O)NS(=O)(=O)c2ccccc2C(=O)OC)c(=O)n1C`, for which the Potency result in assay [1], in assay [2], in assay [3], in [4], in [5] and in assay [6] was “inactive” throughout. Besides, in assay [8], the Potency result was “inactive”.

As for `COC(=O)c1ccccc1CS(=O)(=O)NC(=O)Nc1nc(OC)cc(OC)n1`, the Potency entry in assay [1], in [2], in assay [3], in assay [4], in assay [9] and in assay [7] was “inactive” each time. Moreover, the Potency entry in assay [8] was “inactive”.

`COc1ccc(C=O)cc1O`: the Potency result in assay [1], in assay [2], in assay [3], in assay [4], in assay [9] and in [8] was “inactive” in each case.

For the compound `N#CN=C1SCCN1Cc1ccc(Cl)nc1`, the Potency result in assay [1], in assay [2], in assay [3], in assay [5], in assay [7] and in [8] was “inactive” in each case. For the same compound, in assay [4], the Potency was 39.9 µM (active).
